{
  "source": "the supplement of paper PMC10849652",
  "note": "The full data set covers some 7,900 targets. This sample favours those with a hit. About 0.6% of all pairs of compound and target were hits. A number with no mark means an inactive call.",
  "data": [
    {"compound": "CC[C@@H]1C(=O)N(C)c2cnc(Nc3ccc(C(=O)N[C@H]4CC[C@H](N5CCN(CC6CC6)CC5)CC4)cc3OC)nc2N1C(C)C [volasertib]", "test": "log2 fold change, soluble protein after heating vs DMSO (PISA); higher = thermal stabilisation; K562 cells, 10 uM, 30 min; active = over 0.2 and 3.5 SD of the protein, either way, in both replicates (recomputed)", "method_in_brief": "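Soluble protein was defined as the supernatant after 21,000xg for 90 min. It came from K562 cells at 2×10^6 cells/mL given 10 μM compound for 30 min, heated in aliquots for 3 min across 48°C-58°C, pooled, and extracted in PBS with 0.5% NP-40 at 4°C, and was quantified by TMTpro 16plex LC-MS/MS with equalised channel sums. Thermal stability against control samples, from duplicates, is reported as log2 fold change.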", "values": [
      {"target": "ABHD17A isoform 2 (UniProt Q96GS6)", "log2 fold change": -0.172},
      {"target": "AASDH (UniProt Q4L235)", "log2 fold change": "-0.445 (active)"},
      {"target": "ARFGAP2 (UniProt Q8N6H7)", "sequence (Q8N6H7 whole entry, looked up)": "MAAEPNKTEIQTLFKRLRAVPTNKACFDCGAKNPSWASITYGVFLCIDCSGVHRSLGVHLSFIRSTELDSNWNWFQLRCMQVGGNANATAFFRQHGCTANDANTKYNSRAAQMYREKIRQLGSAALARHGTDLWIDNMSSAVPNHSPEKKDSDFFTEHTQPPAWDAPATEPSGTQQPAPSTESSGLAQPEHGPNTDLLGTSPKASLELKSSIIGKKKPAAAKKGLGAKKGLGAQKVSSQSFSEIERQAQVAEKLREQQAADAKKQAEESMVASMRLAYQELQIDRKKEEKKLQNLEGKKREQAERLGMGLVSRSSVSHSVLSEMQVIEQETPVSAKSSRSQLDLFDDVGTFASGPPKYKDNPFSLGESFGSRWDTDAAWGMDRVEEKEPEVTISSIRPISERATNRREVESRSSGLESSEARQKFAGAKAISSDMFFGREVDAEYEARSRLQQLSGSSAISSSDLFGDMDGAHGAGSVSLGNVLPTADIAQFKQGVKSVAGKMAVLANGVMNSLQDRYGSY", "log2 fold change": "-0.257 (active)"},
      {"target": "ACTBL2 (UniProt Q562R1)", "log2 fold change": 0.153},
      {"target": "AMD1 (UniProt P17707)", "sequence (P17707 whole entry, looked up)": "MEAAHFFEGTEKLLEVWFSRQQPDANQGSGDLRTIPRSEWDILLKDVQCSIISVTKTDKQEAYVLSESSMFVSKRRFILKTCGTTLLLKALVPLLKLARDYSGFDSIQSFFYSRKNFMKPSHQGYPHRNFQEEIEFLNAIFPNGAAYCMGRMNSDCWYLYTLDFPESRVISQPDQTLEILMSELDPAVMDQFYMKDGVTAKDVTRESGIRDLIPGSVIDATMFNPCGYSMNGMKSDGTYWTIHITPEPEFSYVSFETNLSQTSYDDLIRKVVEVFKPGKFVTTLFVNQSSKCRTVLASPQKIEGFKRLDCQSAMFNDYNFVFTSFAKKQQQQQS", "log2 fold change": -0.098},
      {"target": "BRD4 (UniProt O60885)", "log2 fold change": "2.02 (active)"},
      {"target": "ADPRH (UniProt P54922)", "log2 fold change": 0.108},
      {"target": "BDH2 (UniProt Q9BUT1)", "sequence (Q9BUT1 whole entry, looked up)": "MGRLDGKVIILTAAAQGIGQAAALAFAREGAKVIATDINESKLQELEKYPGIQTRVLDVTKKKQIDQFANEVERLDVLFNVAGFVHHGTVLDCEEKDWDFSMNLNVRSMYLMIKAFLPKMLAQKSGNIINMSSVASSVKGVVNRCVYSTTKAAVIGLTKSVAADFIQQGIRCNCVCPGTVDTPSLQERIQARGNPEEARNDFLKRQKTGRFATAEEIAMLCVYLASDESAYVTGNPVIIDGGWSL", "log2 fold change": -0.126},
      {"target": "ANXA5 (UniProt P08758)", "sequence (P08758 whole entry, looked up)": "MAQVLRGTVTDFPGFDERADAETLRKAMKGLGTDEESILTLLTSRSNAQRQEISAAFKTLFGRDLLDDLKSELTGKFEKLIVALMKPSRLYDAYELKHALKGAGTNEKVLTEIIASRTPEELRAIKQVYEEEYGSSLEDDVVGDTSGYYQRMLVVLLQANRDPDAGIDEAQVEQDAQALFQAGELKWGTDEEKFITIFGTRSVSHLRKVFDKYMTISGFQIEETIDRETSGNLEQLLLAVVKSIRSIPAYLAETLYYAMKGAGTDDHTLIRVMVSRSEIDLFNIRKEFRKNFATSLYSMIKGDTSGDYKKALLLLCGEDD", "log2 fold change": "-0.214 (active)"},
      {"target": "BTBD6 (UniProt Q96KE9)", "sequence (Q96KE9 whole entry, looked up)": "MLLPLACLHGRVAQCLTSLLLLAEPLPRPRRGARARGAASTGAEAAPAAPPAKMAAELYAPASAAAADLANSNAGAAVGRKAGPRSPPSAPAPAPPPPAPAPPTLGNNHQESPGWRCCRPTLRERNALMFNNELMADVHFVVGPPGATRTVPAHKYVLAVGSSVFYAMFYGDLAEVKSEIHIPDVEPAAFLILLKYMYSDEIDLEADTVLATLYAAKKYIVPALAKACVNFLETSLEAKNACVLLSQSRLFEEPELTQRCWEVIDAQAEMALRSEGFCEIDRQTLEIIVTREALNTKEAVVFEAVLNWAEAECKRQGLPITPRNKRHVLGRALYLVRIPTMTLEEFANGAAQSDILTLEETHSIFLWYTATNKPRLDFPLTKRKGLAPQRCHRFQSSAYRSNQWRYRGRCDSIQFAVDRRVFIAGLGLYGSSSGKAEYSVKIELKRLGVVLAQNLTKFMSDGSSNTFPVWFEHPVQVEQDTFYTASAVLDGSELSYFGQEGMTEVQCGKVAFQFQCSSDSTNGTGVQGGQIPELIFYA", "log2 fold change": 0.001},
      {"target": "BYSL (UniProt Q13895)", "sequence (Q13895 whole entry, looked up)": "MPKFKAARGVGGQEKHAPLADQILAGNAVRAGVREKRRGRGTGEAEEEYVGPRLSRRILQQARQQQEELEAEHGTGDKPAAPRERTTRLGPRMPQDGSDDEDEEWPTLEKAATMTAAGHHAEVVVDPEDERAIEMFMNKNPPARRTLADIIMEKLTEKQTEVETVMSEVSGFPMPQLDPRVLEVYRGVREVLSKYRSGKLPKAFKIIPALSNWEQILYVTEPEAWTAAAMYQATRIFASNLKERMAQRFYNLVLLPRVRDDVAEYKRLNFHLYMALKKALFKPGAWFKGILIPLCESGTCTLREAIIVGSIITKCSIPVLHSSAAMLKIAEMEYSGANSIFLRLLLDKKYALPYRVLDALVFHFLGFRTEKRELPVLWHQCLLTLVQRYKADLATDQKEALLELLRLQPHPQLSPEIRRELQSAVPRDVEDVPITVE", "log2 fold change": -0.113},
      {"target": "ALDH2 isoform 2 (UniProt P05091)", "sequence (P05091 whole entry, looked up)": "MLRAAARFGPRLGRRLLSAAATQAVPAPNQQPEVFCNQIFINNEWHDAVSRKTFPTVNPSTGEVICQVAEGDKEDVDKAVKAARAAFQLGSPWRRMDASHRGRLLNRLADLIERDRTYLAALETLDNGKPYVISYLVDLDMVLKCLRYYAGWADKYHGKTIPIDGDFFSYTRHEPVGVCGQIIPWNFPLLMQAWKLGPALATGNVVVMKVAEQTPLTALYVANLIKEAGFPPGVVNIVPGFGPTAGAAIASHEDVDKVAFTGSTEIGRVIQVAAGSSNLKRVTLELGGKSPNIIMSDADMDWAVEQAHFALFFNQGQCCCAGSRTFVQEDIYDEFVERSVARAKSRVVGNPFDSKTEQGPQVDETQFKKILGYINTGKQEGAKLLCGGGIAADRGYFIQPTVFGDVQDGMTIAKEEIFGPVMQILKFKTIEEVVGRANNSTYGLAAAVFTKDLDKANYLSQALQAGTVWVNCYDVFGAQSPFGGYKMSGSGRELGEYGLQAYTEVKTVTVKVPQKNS", "log2 fold change": 0.033},
      {"target": "ARRDC1 (UniProt Q8N5I2)", "sequence (Q8N5I2 whole entry, looked up)": "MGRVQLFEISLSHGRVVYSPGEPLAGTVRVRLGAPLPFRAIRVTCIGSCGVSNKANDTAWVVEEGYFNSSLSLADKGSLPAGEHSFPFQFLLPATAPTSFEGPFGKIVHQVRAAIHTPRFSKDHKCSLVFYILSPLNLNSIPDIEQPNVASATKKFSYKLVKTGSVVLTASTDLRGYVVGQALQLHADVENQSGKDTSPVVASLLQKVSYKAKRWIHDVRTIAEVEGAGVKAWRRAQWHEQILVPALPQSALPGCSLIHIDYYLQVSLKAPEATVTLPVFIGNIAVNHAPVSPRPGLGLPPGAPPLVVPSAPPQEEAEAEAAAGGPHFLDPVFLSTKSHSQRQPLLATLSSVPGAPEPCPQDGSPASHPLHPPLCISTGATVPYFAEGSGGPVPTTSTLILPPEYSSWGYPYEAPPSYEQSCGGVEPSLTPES", "log2 fold change": -0.137},
      {"target": "BRIP1 (UniProt Q9BX63)", "log2 fold change": 0.008},
      {"target": "ADAM15 (UniProt Q13444)", "log2 fold change": -0.103},
      {"target": "ABCA3 (UniProt Q99758)", "log2 fold change": -0.093},
      {"target": "AFG1L (UniProt Q8WV93)", "log2 fold change": -0.223},
      {"target": "BRD8 isoform 2 (UniProt Q9H0E9)", "log2 fold change": 0.025},
      {"target": "ASS1 (UniProt P00966)", "sequence (P00966 whole entry, looked up)": "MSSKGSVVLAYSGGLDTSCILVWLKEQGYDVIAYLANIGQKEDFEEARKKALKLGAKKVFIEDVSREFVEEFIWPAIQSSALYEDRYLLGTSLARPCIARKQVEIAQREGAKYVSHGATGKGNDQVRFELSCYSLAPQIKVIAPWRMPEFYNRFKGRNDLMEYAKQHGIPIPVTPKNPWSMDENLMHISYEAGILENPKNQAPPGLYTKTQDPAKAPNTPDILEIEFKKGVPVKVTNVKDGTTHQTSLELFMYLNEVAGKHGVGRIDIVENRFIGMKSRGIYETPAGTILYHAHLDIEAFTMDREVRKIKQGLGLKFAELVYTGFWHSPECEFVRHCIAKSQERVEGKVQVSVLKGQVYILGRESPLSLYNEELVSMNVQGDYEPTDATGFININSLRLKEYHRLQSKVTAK", "log2 fold change": 0.024},
      {"target": "APOBEC3G (UniProt Q9HC16)", "log2 fold change": -0.008},
      {"target": "ATF7 isoform 6 (UniProt P17544)", "sequence (P17544 whole entry, looked up)": "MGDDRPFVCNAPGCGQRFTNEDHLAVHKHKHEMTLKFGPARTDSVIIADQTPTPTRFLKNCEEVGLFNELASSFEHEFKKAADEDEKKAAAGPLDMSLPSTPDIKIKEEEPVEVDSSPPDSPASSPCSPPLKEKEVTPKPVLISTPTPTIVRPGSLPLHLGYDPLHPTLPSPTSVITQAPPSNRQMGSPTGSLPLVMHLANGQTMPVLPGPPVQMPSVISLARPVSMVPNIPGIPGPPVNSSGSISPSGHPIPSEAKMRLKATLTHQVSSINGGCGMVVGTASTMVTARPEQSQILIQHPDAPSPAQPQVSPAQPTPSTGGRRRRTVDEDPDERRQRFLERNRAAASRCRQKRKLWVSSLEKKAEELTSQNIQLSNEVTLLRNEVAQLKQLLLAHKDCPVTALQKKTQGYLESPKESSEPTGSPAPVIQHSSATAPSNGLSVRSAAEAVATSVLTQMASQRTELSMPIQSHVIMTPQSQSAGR", "log2 fold change": -0.014},
      {"target": "AIFM2 (UniProt Q9BRQ8)", "log2 fold change": -0.035},
      {"target": "ASB6 (UniProt Q9NWX5)", "sequence (Q9NWX5 whole entry, looked up)": "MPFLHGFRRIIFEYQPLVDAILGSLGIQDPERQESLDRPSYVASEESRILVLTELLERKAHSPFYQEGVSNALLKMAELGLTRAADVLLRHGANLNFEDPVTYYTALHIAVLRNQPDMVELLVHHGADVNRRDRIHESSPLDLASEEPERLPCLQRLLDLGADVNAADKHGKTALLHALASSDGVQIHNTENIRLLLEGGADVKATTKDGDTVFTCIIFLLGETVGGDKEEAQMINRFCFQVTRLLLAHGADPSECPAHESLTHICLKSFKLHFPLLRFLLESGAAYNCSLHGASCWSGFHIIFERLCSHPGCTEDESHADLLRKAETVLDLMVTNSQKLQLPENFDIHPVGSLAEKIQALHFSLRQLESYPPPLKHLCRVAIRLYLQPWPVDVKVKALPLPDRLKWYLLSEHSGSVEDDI", "log2 fold change": -0.321}
    ]}
  ]
}
